Source: the supplement of paper PMC7366291
Structures can show the parent of a compound that is named as a salt. ± gives the standard deviation or the standard deviation of the averaged measurements.

Experiments:
Settings in all cases: 25 µM; exposure: 24-48 hpf
[1] = tested on: Danio rerio Tg(wt1b:EGFP) embryo, pronephros; test: glomerular separation, fold change vs DMSO control; higher = glomeruli further apart (abnormal)
Outline: (§1)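 Every feature is expressed as a fold change relative to the averaged DMSO-treated embryos of the same day. The exposure ran from 24 to 48 hpf at 28.5°C, with dechorionated Tg(wt1b:EGFP) zebrafish embryos in HEPES-buffered E3 containing 0.003% PTU, 0.5% DMSO and 25 μM compound. Dorsal pronephros images taken in agarose-filled 96-well plates were reduced to maximum projections, on which 16 reference points were set by hand in Fiji for a macro to compute distances and angles. Values more than 2 SD from the feature mean were not used.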

[2] = tested on: Danio rerio Tg(wt1b:EGFP) embryo, pronephros; test: glomerular width (mean of left and right), fold change vs DMSO control; higher = wider glomerulus
Outline: as §1

[3] = tested on: Danio rerio Tg(wt1b:EGFP) embryo, pronephros; test: fraction of imaged embryos annotated as normal kidney; higher = less nephrotoxic; extreme values may be limits of the assay
Outline: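 Embryos of the Tg(wt1b:EGFP) zebrafish line were dechorionated and held in 12-well plates with 25 μM compound in 0.5% DMSO and 5 mM HEPES-buffered E3 containing 0.003% PTU, from 24 to 48 hpf at 28.5°C. Larvae were then anaesthetised with tricaine, set dorsal side up in agarose-filled 96-well plates, and their pronephroi imaged by widefield fluorescence at 470 nm over 10 z-slices. Each value is the fraction of embryos per treatment placed in the normal-kidney category after manual annotation of maximum projections.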

[4] = tested on: Danio rerio Tg(wt1b:EGFP) embryo, pronephros; test: pronephric angle neck segment to proximal convoluted tubule (mean of left and right), fold change vs DMSO control; higher = larger pronephric angle
Outline: as §1

Row | SMILES | glomerular separation [1] | glomerular width [2] | fraction of imaged embryos annotated as normal kidney [3] | pronephric angle neck segment [4]
1 | COc1ccc(NS(=O)(=O)c2ccc(N)cc2)nn1 [Sulfamethoxypyridazine] | 0.681 ± 0.15 | 1.03 ± 0.1 | 1 | 1.006 ± 0.0011
2 | Nc1nc(O)c2ncn(CCC(CO)CO)c2n1 [Penciclovir] | 0.817 ± 0.31 | 1.01 ± 0.019 | 0.917 | 0.964 ± 0.05
3 | COc1ccc(C(=O)NCc2cccnc2)cc1C(=O)NCc1cccnc1 [Picotamide monohydrate] | 0.955 ± 0.31 | 1.028 ± 0.0052 | 0.75 | 0.991 ± 0.0099
4 | Cc1onc(-c2ccccc2Cl)c1C(=O)N[C@@H]1C(=O)N2[C@@H]1SC(C)(C)[C@@H]2C(=O)O [Cloxacillin sodium salt] | 1.06 ± 0.42 | 1.172 ± 0.0081 | 0.833 | 1 ± 0.035
5 | C=C(CC)C(=O)c1ccc(OCC(=O)O)c(Cl)c1Cl [Ethacrynic acid] | 1.05 ± 0.28 | 1.02 ± 0.0053 | 0.75 | 0.9182 ± 0.0012
6 | Nc1nc(N)c2nc(-c3ccccc3)c(N)nc2n1 [Triamterene] | 1.02 ± 0.42 | 0.902 ± 0.0063 | 0.75 | 0.935 ± 0.046
7 | CN1CCC(=C2c3ccccc3Sc3ccccc32)CC1 [Pimethixene maleate] | 1.32 ± 0.41 | 1.01 ± 0.021 | 0.917 | 1.062 ± 0.0083
8 | Clc1ccc(COC(Cn2ccnc2)c2ccc(Cl)cc2Cl)cc1 (stereo not given) [Econazole nitrate] | 2.58 ± 1.3 | 0.9791 ± 0.0056 | 0.417 | 1.2 ± 0.0047
9 | Cc1onc(-c2ccccc2)c1C(=O)N[C@@H]1C(=O)N2[C@@H]1SC(C)(C)[C@@H]2C(=O)O [Oxacillin sodium] | 0.779 ± 0.29 | 1 ± 0.087 | 0.833 | 0.9685 ± 0.0044
10 | CS(=O)(=O)OCCCCOS(C)(=O)=O [Busulfan] | 0.771 ± 0.21 | 0.97453 ± 0.00036 | 0.75 | 0.943 ± 0.034
